# Laboratory results reported in PubChem BioAssay.
# Results filed as inconclusive are left out. Active and inactive are the calls of the source. Cut-off read from the data, not from the text of the source, unless noted: active = inhibition above about 80%; inactive = the rest.
# Tests used:
# [1] = growth inhibition of DIPG glioma cells, dose response, cell-based, SU-DIPG-XVII, MIPE5.0, CellTiter-Glo, qHTS (AID 1347060; cut-off not given, nearly all actives have AC50 up to about 26 µM;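 for AC50: cells exposed to compound for 48 hours before viability readout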); settings: SU-DIPG-XVII viability, CellTiter-Glo ATP luminescence
# [2] = growth inhibition of DIPG glioma cells, dose response, cell-based, SU-DIPG-XIII, MIPE4.0, CellTiter-Glo, qHTS (AID 1347061; cut-off not given, nearly all actives have AC50 up to about 37 µM;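 note: cells exposed to compound for 48 hours before readout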); settings: SU-DIPG-XIII viability, CellTiter-Glo ATP luminescence
# [3] = viability loss in pontine glioma line – cell-based, SU-DIPG-XXV, MIPE5.0, CellTiter-Glo, qHTS, dose response (AID 1347065; cut-off not given, nearly all actives have AC50 up to about 26 µM;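 note: cells exposed to compound for 48 hours before ATP readout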); settings: CellTiter-Glo ATP luminescence
# [4] = SU-DIPG-XXV glioma cell viability, MIPE5.0 library, qHTS (AID 1347068; cut-off not given, nearly all actives have IC50 up to about 30 µM;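 for IC50: cells exposed to compound for 48 hours before viability readout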)
# [5] = growth inhibition of DIPG glioma cells, dose response, cell-based, JHH-DIPG-1, MIPE4.0, CellTiter-Glo, qHTS (AID 1347062; cut-off not given, nearly all actives have AC50 up to about 27 µM;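 for AC50: cells exposed to compound for two days before readout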); settings: JHH-DIPG-1 viability, CellTiter-Glo ATP luminescence
# [6] = growth inhibition of DIPG glioma cells, dose response, cell-based, SU-DIPG-IV, MIPE4.0, CellTiter-Glo, qHTS (AID 1347063; cut-off not given, nearly all actives have AC50 up to about 30 µM;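 note: compound exposure lasted 48 hours before the viability readout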); settings: SU-DIPG-IV viability, CellTiter-Glo ATP luminescence
# [7] = growth inhibition of DIPG glioma cells, dose response, cell-based, SU-DIPG-XIII, MIPE5.0, CellTiter-Glo, qHTS (AID 1347064; cut-off not given, nearly all actives have AC50 up to about 23 µM;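 for AC50: cells exposed to compound for 48 hours before the viability read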); settings: SU-DIPG-XIII viability, CellTiter-Glo ATP luminescence
# [8] = SU-DIPG-VI glioma cell viability, MIPE4.0 library, CellTiter-Glo luminescence, qHTS (AID 1347066; cut-off not given, nearly all actives have AC50 up to about 30 µM;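 note: cells exposed to compound for 48 hours before readout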); settings: CellTiter-Glo ATP luminescence
# [9] = JHH-DIPG-1 glioma cell viability, MIPE5.0 library, CellTiter-Glo luminescence, qHTS (AID 1347067; cut-off not given, nearly all actives have AC50 up to about 26 µM;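 note: cells exposed to compound for 48 hours before readout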); settings: JHH-DIPG-1 glioma viability, CellTiter-Glo ATP luminescence
# [10] = LFS_MB_P medulloblastoma growth inhibition, cell-based, chromothripsis tumors, cisplatin or BGB combos (AID 1671449); settings: LFS_MB_P medulloblastoma cells;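 note: cells exposed for 96 hours; 0% = vehicle DMSO and 100% = killing by high DMSO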
# [11] = HDN33 neuroblastoma growth inhibition, cell-based, chromothripsis tumors, cisplatin or BGB combos (AID 1671450); settings: HDN33 neuroblastoma cells, stronger effect = higher value;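 note: cells exposed to compound for four days; 0% = vehicle DMSO and 100% = cell killing by high DMSO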
# [12] = ICB984 medulloblastoma cell growth inhibition, synergistic combos for chromothripsis tumors, cisplatin or BGB combos (AID 1671451; call rule not given here;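 note: cells exposed for 96 hours before readout; 0% = vehicle DMSO and 100% = killing by high DMSO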); settings: ICB984 medulloblastoma cells, drug combinations, stronger effect = higher value
# [13] = LFS_MB_1R medulloblastoma cell growth inhibition, synergistic combos for chromothripsis tumors, cisplatin or BGB combos (AID 1671452); settings: LFS_MB_1R medulloblastoma cells, stronger effect = higher value;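 note: cells exposed for 96 hours before readout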
# [14] = HTB85 osteosarcoma cell growth inhibition, synergistic combos for chromothripsis tumors, BGB or cisplatin IC20 combos (AID 1671453); settings: HTB85 osteosarcoma cells, drug combinations, stronger effect = higher value;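 note: cells exposed for 96 hours before readout; 0% = vehicle DMSO and 100% = high DMSO killing control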
# [15] = CRL2098 osteosarcoma cell growth inhibition, synergistic combos for chromothripsis tumors, BGB or cisplatin IC20 combos (AID 1671454); settings: CRL2098 osteosarcoma cells, drug combinations, stronger effect = higher value;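 note: cells exposed for 96 h before readout; 0% = vehicle DMSO and 100% = killing by high DMSO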
# [16] = HD-MB03 medulloblastoma cell growth inhibition, synergistic combos for chromothripsis tumors, BGB or cisplatin IC20 combos (AID 1671455; in the data active = inhibition above about 83%;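 note: 0% = vehicle DMSO and 100% = high DMSO as cytotoxic control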); settings: HD-MB03 medulloblastoma cells, stronger effect = higher value
# [17] = UWB1.289 ovarian carcinoma cell growth inhibition, synergistic combos for chromothripsis tumors, BGB or cisplatin combos (AID 1671456); settings: UWB1.289 ovarian carcinoma cells, stronger effect = higher value;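 note: cells exposed to compound for four days; 0% = vehicle DMSO and 100% = killing by high DMSO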
# [18] = LFS_MB_2R medulloblastoma cell growth inhibition, synergistic combos for chromothripsis tumors, cisplatin combos (AID 1671457); settings: LFS_MB_2R medulloblastoma cells, stronger effect = higher value;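 note: cells exposed to compound for four days before readout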
# [19] = MDA-MB-436 breast carcinoma cell growth inhibition, synergistic combos for chromothripsis tumors, BGB or cisplatin combos (AID 1671458; call rule not given here;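 note: cells exposed for 96 hours; 0% = vehicle DMSO and 100% = killing by high DMSO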); settings: MDA-MB-436 breast carcinoma growth inhibition, drug combinations, stronger effect = higher value
# [20] = UWB1.289_BRCA1 ovarian cancer growth, cell-based, BGB or cisplatin combinations (AID 1671459); settings: UWB1.289 BRCA1 ovarian carcinoma, drug combinations, stronger effect = higher value
# [21] = human astrocyte viability loss, single and combined drugs, cytotoxicity control for chromothriptic childhood tumor combination screen, cell-based, BGB or cisplatin IC20 combos (AID 1671460); settings: Human astrocytes, drug combinations, stronger effect = higher value;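 note: cells exposed to compounds for 96 hours before viability readout; 0% = vehicle and 100% = killing control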
# [22] = growth inhibition of BT084 medulloblastoma cells, cell-based, ICGC_MB145, cisplatin and BGB IC40 combos (AID 1671461); settings: drug combinations, stronger effect = higher value;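 note: cells exposed to drugs for 96 hours; 0% = vehicle DMSO and 100% = high DMSO full killing control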
# [23] = growth inhibition of RCMB18 medulloblastoma cells, cell-based, cisplatin and BGB IC40 combos (AID 1671462); settings: stronger effect = higher value;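 note: cells exposed to compound for four days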
# [24] = growth inhibition of CRL1545 osteosarcoma cells, cell-based, cisplatin and BGB IC20 combos (AID 1671464); settings: stronger effect = higher value;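 note: cells exposed to compound for 96 hours before readout; 0% = vehicle DMSO and 100% = high DMSO killing control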
# [25] = measured here: combination with BGB IC40, at 0.05 µM
# [26] = measured here: with BGB IC20 combination, at 0.5 µM
# [27] = measured here: with cisplatin IC20 combination, at 0.5 µM
# [28] = measured here: combination with cisplatin, at 0.5 µM
# [29] = measured here: combination with cisplatin, at 5 µM
smiles,measurement,setting,value
Cc1ccccn1.[Cl][Pt][Cl].[NH2-],outcome,[1],inactive
same,outcome,[2],inactive
same,outcome,[3],inactive
same,outcome,[4],inactive
COC(=O)[C@]12CCC(C)(C)C[C@H]1[C@H]1C(=O)C=C3[C@@]4(C)C=C(C#N)C(=O)C(C)(C)[C@@H]4CC[C@@]3(C)[C@]1(C)CC2,AC50,[1],3720 nM (active)
same,AC50,[2],2640 nM (active)
same,AC50,[5],590 nM (active)
same,AC50,[6],469 nM (active)
same,AC50,[7],3720 nM (active)
same,AC50,[3],2090 nM (active)
same,AC50,[8],743 nM (active)
same,AC50,[9],833 nM (active)
same,IC50,[4],10500 nM (active)
CN[C@@H]1Cc2cccc3[nH]c(=O)n(c23)C1,outcome,[1],inactive
same,outcome,[2],inactive
same,outcome,[5],inactive
same,outcome,[7],inactive
same,outcome,[3],inactive
same,outcome,[8],inactive
same,outcome,[9],inactive
same,outcome,[4],inactive
CN(C)NC(=O)CCC(=O)O,outcome,[1],inactive
same,outcome,[2],inactive
same,outcome,[5],inactive
same,outcome,[6],inactive
same,outcome,[7],inactive
same,outcome,[8],inactive
same,outcome,[9],inactive
same,outcome,[4],inactive
same,inhibition,"[10]; at 0.5 µM, stronger effect = higher value",-0.95% (inactive)
same,inhibition,"[10]; measured here: combination with BGB IC20, at 0.005 µM",-31%
same,inhibition,"[10]; measured here: combination with BGB IC40, at 0.005 µM",-30.2%
same,inhibition,[10]; [25],-24.7%
same,inhibition,"[10]; measured here: combination with cisplatin, at 0.5 µM, stronger effect = higher value",2.21%
same,inhibition,"[10]; measured here: combination with cisplatin, at 5 µM, stronger effect = higher value",-34.9%
same,inhibition,"[11]; BGB combo, at 5 µM",-23.5%
same,inhibition,[11]; at 0.5 µM,-21.4% (inactive)
same,inhibition,"[11]; cisplatin combo, at 5 µM",-14%
same,inhibition,[11]; [26],-37.1%
same,inhibition,[11]; [27],-10.8%
same,inhibition,"[11]; single agent, at 5 µM",-11.1%
same,inhibition,"[12]; BGB IC20 combo, at 0.005 µM",-38.4%
same,inhibition,"[12]; BGB IC40 combo, at 0.005 µM",-26.9%
same,inhibition,"[12]; BGB IC40 combo, at 0.05 µM",-23.3%
same,inhibition,[12]; at 0.5 µM,-22.7% (inactive)
same,inhibition,"[12]; cisplatin combo, at 0.05 µM",-27.8%
same,inhibition,"[12]; cisplatin combo, at 0.5 µM",-26.2%
same,inhibition,"[12]; cisplatin combo, at 5 µM",-3.89%
same,inhibition,"[12]; measured here: 5 uM single agent, at 5 µM",-1.92%
same,inhibition,[13]; at 0.5 µM,-2.69% (inactive)
same,inhibition,[13]; [25],-23.8%
same,inhibition,[13]; [28],18.7%
same,inhibition,[13]; [29],-7.99%
same,inhibition,[14]; at 0.5 µM,-8.01% (inactive)
same,inhibition,"[14]; measured here: with BGB IC20, at 0.5 µM",-17.1%
same,inhibition,"[14]; measured here: with BGB IC20, at 5 µM",-18.2%
same,inhibition,"[14]; measured here: with cisplatin IC20, at 0.5 µM",10.6%
same,inhibition,"[14]; measured here: with cisplatin IC20, at 5 µM",-1.55%
same,inhibition,"[14]; single agent, at 5 µM",-16.5%
same,inhibition,[15]; at 0.5 µM,-47.3% (inactive)
same,inhibition,"[15]; measured here: combination with BGB at IC20, at 0.5 µM",-35.5%
same,inhibition,"[15]; measured here: combination with cisplatin at IC20, at 0.5 µM",-70.4%
same,inhibition,[16]; at 0.5 µM,-8.93% (inactive)
same,inhibition,"[16]; measured here: combo with BGB at IC20, at 0.5 µM",-16.7%
same,inhibition,"[16]; measured here: combo with cisplatin at IC20, at 0.5 µM",-5.27%
same,inhibition,[17]; at 0.5 µM,-6.42% (inactive)
same,inhibition,"[17]; measured here: inhibition with BGB combination, at 0.05 µM",-16.9%
same,inhibition,"[17]; measured here: inhibition with cisplatin combination, at 0.05 µM",-15.9%
same,inhibition,[18]; at 0.5 µM,-22.3% (inactive)
same,inhibition,[18]; [28],-20.6%
same,inhibition,[18]; [29],-15.1%
same,inhibition,[19]; at 0.5 µM,-23% (inactive)
same,inhibition,"[19]; measured here: BGB combination, at 0.5 µM",-22.6%
same,inhibition,"[19]; measured here: BGB combination, at 5 µM",-35.6%
same,inhibition,"[19]; measured here: cisplatin combination, at 0.5 µM",-26.7%
same,inhibition,"[19]; measured here: cisplatin combination, at 5 µM",-43.4%
same,inhibition,"[20]; BGB combination, concentration series, at 5 µM",-16%
same,inhibition,[20]; at 0.5 µM,-15.1% (inactive)
same,inhibition,"[20]; cisplatin combination, concentration series, at 5 µM",-31.4%
same,inhibition,[21]; at 0.5 µM,-16.7% (inactive)
same,inhibition,"[21]; measured here: combo with BGB IC20, at 0.5 µM",-24.5%
same,inhibition,"[21]; measured here: combo with cisplatin IC20, at 0.5 µM",-4.55%
same,inhibition,[22]; at 0.5 µM,-3.48% (inactive)
same,inhibition,"[22]; cisplatin combination, at 0.5 µM",-21.4%
same,inhibition,"[22]; cisplatin combination, at 5 µM",-13.9%
same,inhibition,"[22]; measured here: BGB IC40 combination 0.05 uM, at 0.05 µM",-20.2%
same,inhibition,"[22]; single agent, at 5 µM",-16.7%
same,inhibition,[23]; at 0.5 µM,-11.5% (inactive)
same,inhibition,"[23]; cisplatin combo, at 5 µM",1.98%
same,inhibition,"[23]; measured here: BGB IC40 combination, at 0.05 µM",-3.93%
same,inhibition,[23]; [28],15.6%
same,inhibition,"[23]; single agent, at 5 µM",-10.2%
same,inhibition,[24]; at 0.5 µM,-22.5% (inactive)
same,inhibition,[24]; [26],-20%
same,inhibition,[24]; [27],-25.8%
same,inhibition,"[24]; single agent, at 0.05 µM",-6.7%
same,inhibition,"[24]; single agent, at 5 µM",-28%
